Source: PubChem BioAssay AID1159580 (chemical genetic matrix, 2015)
“And” between values parts separate entries of the source, which are not always exact repeats. Equal entries are not always repeated. About 2,000 (36%) of roughly 5,500 compounds were called active. Roughly 18% stayed inconclusive and do not appear here. No stated cut-off is given here; in the data, active means normalized growth mostly below about 0.91 (no sharp cut-off); inconclusive means no clear call, values can overlap the other calls; inactive means mostly above about 0.92. The list shows a part of the results.

Assay: chemical genetic growth profiling, strain panel (AID 1159580);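 further: tested at 20 µM; growth read once vehicle control cultures reached saturation at 30 °C; 1 = growth at the plate median or of vehicle wells; lower values mean less growth of the strain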
Settings: S. cerevisiae deletion strains, growth OD

Measured: normalized growth

Nc1ccc(S(=O)(=O)Nc2cnc3ccccc3n2)cc1
inactive: locus YAL013W, strain DEP1, hits give low values 0.994 | locus YAL021C, strain ccr4, hits give low values 1.01 | locus YAL026C, strain drs2, hits give low values 1 | locus YAL030W, strain snc1, hits give low values 1.02 | locus YBL061C, strain skt5, hits give low values 1 | locus YBR009C, strain hhf1, hits give low values 0.973 | locus YBR021W, strain FUR4, hits give low values 0.999 | locus YBR023C, strain chs3, hits give low values 1.02 | locus YBR171W, strain sec66, hits give low values 1.02 | locus YBR229C, strain ROT2, hits give low values 0.957 | locus YBR231C, strain swc5, hits give low values 1.01 | locus YBR279W, strain paf1, hits give low values 1.01 | locus YCL011C, strain gbp2, hits give low values 1.01 | locus YCL016C, strain dcc1, hits give low values 1 | locus YCL029C, strain bik1, hits give low values 0.983 | locus YCL061C, strain MRC1, hits give low values 1.02 | locus YCL069W, strain vba3, hits give low values 1.02 | locus YCR088W, strain abp1, hits give low values 1.01 | locus YDL005C, strain med2, hits give low values 1.02 | locus YDL035C, strain GPR1, hits give low values 1 | locus YDL040C, strain nat1, hits give low values 1.01 | locus YDL074C, strain BRE1, hits give low values 0.977 | locus YDL101C, strain DUN1, hits give low values 0.989 | locus YDL134C, strain PPH21, hits give low values 1.01 | locus YDL185W, strain tfp1, hits give low values 0.974 | locus YDL192W, strain arf1, hits give low values 0.973 | locus YDR001C, strain nth1, hits give low values 1.02 | locus YDR069C, strain doa4, hits give low values 1.03 | locus YDR101C, strain arx1, hits give low values 1 | locus YDR137W, strain rgp1, hits give low values 0.993 | locus YDR150W, strain NUM1, hits give low values 0.991 | locus YDR159W, strain sac3, hits give low values 0.955 | locus YDR162C, strain NBP2, hits give low values 0.999 | locus YDR195W, strain ref2 1.01 | locus YDR297W, strain sur2, hits give low values 1.02 | locus YDR318W, strain mcm21, hits give low values 0.995 | locus YDR334W, strain swr1, hits give low values 1.02 | locus YDR335W, strain msn5, hits give low values 1.01 | locus YDR388W, hits give low values 0.986 | locus YDR392W, strain spt3, hits give low values 0.942 | locus YDR502C, strain sam2, hits give low values 0.978 | locus YEL003W, strain gim4, hits give low values 1.02 | locus YEL037C, strain rad23, hits give low values 1.01 | locus YEL061C, strain CIN8 (second series), hits give low values 1.01 | locus YEL061C, strain CIN8, hits give low values 0.981 | locus YER015W, strain faa2, hits give low values 1 | locus YER016W, strain bim1, hits give low values 0.962 | locus YER110C, hits give low values 0.981 | locus YER111C, strain swi4, hits give low values 1.02 | locus YER155C, strain BEM2 (second series), hits give low values 0.981 | locus YER155C, strain BEM2, hits give low values 0.996 | locus YER167W, strain BCK2, hits give low values 0.993 | locus YFR010W, strain ubp6, hits give low values 1.04 | locus YGL078C, strain dbp3, hits give low values 0.99 | locus YGL086W, strain mad1, hits give low values 0.983 | locus YGL167C, strain pmr1, hits give low values 1.01 | locus YGL173C, strain kem1, hits give low values 1.01 | locus YGL227W, strain vid30, hits give low values 1.02 | locus YGL240W, strain doc1, hits give low values 1.03 | locus YGL248W, strain PDE1, hits give low values 0.972 | locus YGL253W, strain hxk2, hits give low values 1.02 | locus YGR135W, strain pre9, hits give low values 0.992 | locus YGR252W, strain gcn5, hits give low values 0.988 | locus YHR013C, strain ard1, hits give low values 1 | locus YHR027C, strain rpn1, hits give low values 1.01 | locus YHR030C, strain SLT2, hits give low values 1 and 0.974 | locus YHR079C, strain IRE1 (second series), hits give low values 0.989 | locus YHR079C, strain IRE1, hits give low values 0.957 | locus YHR094C, strain hxt1, hits give low values 0.985 | locus YHR129C, strain ARP1, hits give low values 0.989 | locus YHR142W, strain chs7, hits give low values 1.05 | locus YHR200W, strain rpn10, hits give low values 0.967 | locus YIL066C, strain RNR3, hits give low values 0.978 | locus YIL073C, strain SPO22, hits give low values 1.02 | locus YIL125W, strain kgd1, hits give low values 0.981 | locus YIR030C, strain dcg1, hits give low values 0.981 | locus YJL092W, strain hpr5, hits give low values 0.996 | locus YJL095W, strain BCK1 (second series), hits give low values 1.02 | locus YJL095W, strain BCK1, hits give low values 0.965 and 0.98 | locus YJL115W, strain asf1, hits give low values 1.02 | locus YJL129C, strain trk1, hits give low values 1.01 | locus YJL134W, strain LCB3, hits give low values 0.993 | locus YJL154C, strain vps35, hits give low values 1.02 | locus YJL164C, strain tpk1, hits give low values 0.996 | locus YJL166W, strain qcr8, hits give low values 1.02 | locus YJL168C, strain set2, hits give low values 0.976 | locus YJL187C, strain SWE1 (second series), hits give low values 0.964 | locus YJL187C, strain SWE1, hits give low values 1.01 | locus YJR043C, strain POL32, hits give low values 1.02 | locus YJR066W, strain TOR1, hits give low values 0.918
